Records with an inconclusive call do not appear. Where a call stands in place of a potency, no number is given. Active and inactive are the calls of the source. Calls come from the whole dose curve; as a rule, active = well fitted cell-killing curve with a large enough effect in the repeat runs; inconclusive = weak or mixed curves, or effect the other way; inactive = no such curve, though single readings can be large or run the other way.
Experiment: qHTS assay to identify small molecule antagonists of the peroxisome proliferator-activated receptor gamma (PPARg) signaling pathway - cell viability counter screen (AID 743194); note: nearly all actives have a fitted effect of over 55% in size
Conditions: PPARg-bla HEK293H viability, CellTiter-Glo luminescence, 17 h, co-treated with 50 nM rosiglitazone; series mostly up to 62.6 µM
Excerpt: U.S. Tox21 Program National Center for Advancing Translational Sciences [NCATS] NIH Chemical Genomics Center [NCGC] U.S. Environmental Protection Agency [EPA] National Institutes of Environmental Health Sciences [NIEHS] National Toxicology Program [NTP] U.S. Food and Drug Administration [FDA] Tox21 Assay Overview: The peroxisome proliferator-activated receptors (PPARs) are lipid-activated transcription factors of the nuclear receptor superfamily with three distinct subtypes namely PPAR alpha, PPAR delta (also called PPAR beta) and PPAR gamma (PPARg). All these subtypes heterodimerize with Retinoid X receptor (RXR) and these heterodimers regulate transcription of various genes. PPAR-gamma receptor (glitazone receptor) is involved in the regulation of glucose and lipid metabolism. To identify the compounds that activate PPAR-gamma signaling, GeneBLAzer PPAR gamma UAS-bla HEK293H cell line (Invitrogen, Carlsbad, CA, USA) containing a beta-lactamase reporter gene under the control of an Upstream Activator Sequence (UAS) was used to screen the Tox21 compound library. The cytotoxicity of the Tox21 compound library against the PPARg-bla cell line was tested in parallel by measuring the cell viability using CellTiter-Glo assay in the same wells.
Tox21 Assay Protocol Summary: PPARg-bla cells were dispensed at 3000 cells/5uL/well in 1536-well black wall/clear bottom plates using a Multidrop Combi (Thermo Fisher Scientific, Waltham, MA) dispenser. After the assay plates were incubated at 37 C and 5% CO2 for 5 h, 23 nL of compounds dissolved in DMSO, positive controls or DMSO only was transferred to the assay plate by a Pintool station (Kalypsys, San Diego, CA), followed by addition of 1ul Rosiglitazone (50 nM, final concentration in the wells). The assay plates were incubated at 37 C for 17 h, and then 1 uL of LiveBLAzerTM B/G FRET substrate was added using a Bioraptr Flying Reagent Dispenser (FRD) workstation (Beckman Coulter, Indianapolis, IN, USA). The assay plates were incubated at room temperature for 1 h and fluorescence intensity was measured by an Envision plate reader (PerkinElmer, Shelton, CT). For cell viability readout that measures cytotoxicity, 4 ul/well of CellTiter-Glo reagent was added into the assay plates using a Flying Reagent Dispenser. After 30 min incubation at room temperature, the luminescence intensity in the plates was measured using a ViewLux plate reader (PerkinElmer).
With `CC(C)=CCOc1ccc(/C=C/C(=O)c2ccc(OCC=C(C)C)cc2OCC(=O)O)cc1` the Potency was 29.8 µM (active). For `CCCCCCCCCCCCc1ccc(O)cc1`, the Potency was 19.5 µM (active). With `CN(C)[C@@H]1C(=O)C(C(N)=O)=C(O)[C@@]2(O)C(=O)C3=C(O)c4c(O)ccc(Cl)c4[C@@H](O)[C@H]3C[C@@H]12` the Potency was “inactive”. For `O=C(NOCC1CC1)c1ccc(F)c(F)c1Nc1ccc(I)cc1Cl`, the Potency was 13.3 µM (active). In the case of `CC(C)CCCCCCCCCCCCCCC(=O)O`, the Potency is reported as “inactive”. With `Clc1ccc2cc3ccccc3cc2c1` the Potency was “inactive”. With `Cc1[nH]cnc1C[C@H]1CCc2c(C)c3ccccc3n2C1=O` the Potency was 19 µM (active). In the case of `CCCC(C)c1ccccc1O` (stereo not given), the Potency is reported as “inactive”. In the case of `ON=C1CCCC1`, the Potency is reported as “inactive”. With `COc1cc(-c2ccc(N=C=O)c(OC)c2)ccc1N=C=O` the Potency was “inactive”. In the case of `OCCCCCCCCCCCCBr`, the Potency is reported as “inactive”. In the case of `CCCCCCCCOC(=O)c1ccc(O)cc1`, the Potency is reported as “inactive”. With `CCOc1ccc2nc3cc(N)ccc3c(N)c2c1` the Potency was “inactive”. For `CCOC(=O)O[C@H](C)OC(=O)c1ccc2c(c1)cc(C(=O)NC1CCN(C(C)C)CC1)n2Cc1cc(-c2ccc(Cl)s2)on1`, the Potency was 10.2 µM (active). For `O=c1cc(-c2ccc(O)cc2)oc2cc(O)cc(O)c12`, the Potency was “inactive”. With `CCC1OCC(COc2ccc(Oc3ccccc3)cc2)O1` (stereo not given) the Potency was “inactive”. For `Cc1cc(O)c(C(C)(C)C)cc1C(C)(C)C`, the Potency was 49 µM (active). In the case of `Nc1ccc(N)c2ccccc12`, the Potency is reported as 1.23 µM (active). In the case of `N=C1N=C(N)c2ccccc21`, the Potency is reported as “inactive”. With `CCCCCCCCn1sc(Cl)c(Cl)c1=O` the Potency was 21.9 µM (active). For `CCc1cc(SCc2sc(-c3ccc(C(F)(F)F)cc3)nc2CN2CCN(c3ccc(OC)cc3)CC2)ccc1OCC(=O)O`, the Potency was 24.5 µM (active). In the case of `CSc1ccc(/C=C2/C(C)=C(CC(=O)O)c3cc(F)ccc32)cc1`, the Potency is reported as “inactive”. In the case of `CCCCCCCCCCCCCC[P+](CCCC)(CCCC)CCCC` (tested in a mixture with another compound), the Potency is reported as 0.277 µM (active). In the case of `COC(=O)C1=C(C)NC(C)=C(C(=O)OCCc2ccc(N3CCN(C(c4ccccc4)c4ccccc4)CC3)cc2)C1c1cccc([N+](=O)[O-])c1` (stereo not given), the Potency is reported as “inactive”. In the case of `CCCCCCCC[N+](CCCCCCCC)(CCCCCCCC)CCCCCCCC`, the Potency is reported as 10.9 µM (active). In the case of `CCCCN(CCCC)c1ccc(C(=O)c2ccccc2C(=O)O)c(O)c1`, the Potency is reported as 44.1 µM (active). In the case of `C=CC(=O)OCCn1c(=O)n(CCOC(=O)C=C)c(=O)n(CCOC(=O)C=C)c1=O`, the Potency is reported as 13.8 µM (active). For `[Cl][Bi]([Cl])([c]1ccccc1)([c]1ccccc1)[c]1ccccc1`, the Potency was 3.45 µM (active). For `CCCC/C=C/CCCCO`, the Potency was “inactive”. With `C/C=C1/C(=O)C[C@H]2[C@@H]3CCC4=CC(=O)CC[C@]4(C)[C@H]3CC[C@]12C` the Potency was “inactive”. In the case of `CCCCCCOC(=O)c1ccc(O)cc1`, the Potency is reported as “inactive”. With `CCCCN1C(=O)[C@@H]([C@H](O)C2CCCCC2)NC(=O)C12CCN(Cc1ccc(Oc3ccc(C(=O)O)cc3)cc1)CC2` the Potency was “inactive”. In the case of `Cc1c(C)c2c(c(C)c1OC(=O)CCC(=O)O)CC[C@@](C)(CCC[C@H](C)CCC[C@H](C)CCCC(C)C)O2`, the Potency is reported as “inactive”. For `Nc1c2ccccc2nc2ccccc12`, the Potency was “inactive”. With `Oc1cccc2cc3cccc(O)c3c(O)c12` the Potency was “inactive”. With `CC(=O)OCC(C)OC(C)=O` (stereo not given) the Potency was “inactive”. In the case of `CCCN(CCC)c1c([N+](=O)[O-])cc(C(F)(F)F)c(N)c1[N+](=O)[O-]`, the Potency is reported as 19.4 µM (active). In the case of `CCCC(=O)OC[C@@H](OC(=O)CCC)[C@@H](OC(=O)CCC)[C@H](Cn1c2nc(=O)[nH]c(=O)c-2nc2cc(C)c(C)cc21)OC(=O)CCC`, the Potency is reported as “inactive”. In the case of `C[C@@H](NCCCc1cccc(C(F)(F)F)c1)c1cccc2ccccc12`, the Potency is reported as 26.6 µM (active). For `Nc1ccc2cc(S(=O)(=O)O)cc(O)c2c1N=Nc1ccccc1C(F)(F)F`, the Potency was “inactive”.
Potency is the fitted concentration of half-maximal effect.
